Results: PubChem BioAssay (NCI)
About 79,000 compounds went through this panel and 15% of them were active in at least one assay; those are over-represented in the sample as a whole. Unmarked numbers belong to inactive results. Active and inactive are the calls of the source. Cut-off read from the data, not from the text of the source: active = growth inhibition above about 70%; inactive = the rest.

How the values were obtained:
[1] = NCI Yeast Anticancer Drug Screen. Data for the rad50 strain (AID 155);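 note: 0% = growth of vehicle-only cultures of the same strain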; conditions: S. cerevisiae rad50 strain growth inhibition, stronger effect = higher value
Outline: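 Inhibition values express reduced yeast growth in compound-treated cultures relative to vehicle-treated controls.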

[2] = NCI Yeast Anticancer Drug Screen. Data for the mec2-1 strain (AID 157); conditions: S. cerevisiae mec2-1 strain, stronger effect = higher value
Outline: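 Readout is yeast growth inhibition, normalised to vehicle-treated controls, in the mec2-1 strain exposed to compound.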

[3] = NCI Yeast Anticancer Drug Screen. Data for the sgs1 mgt1 strain (AID 161);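 note: 0% = growth of cultures given vehicle only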; conditions: S. cerevisiae sgs1 mgt1 strain, stronger effect = higher value
Outline: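 Compounds are added to genetically altered yeast, and growth is compared with cultures given vehicle alone to give percent inhibition.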

[4] = NCI Yeast Anticancer Drug Screen. Data for the bub3 strain (AID 167); conditions: S. cerevisiae bub3 mutant strain, stronger effect = higher value
Outline: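 Steps: expose the mutant yeast strain to compound; grow alongside vehicle-treated cultures; measure growth; express inhibition against the vehicle cultures.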

[5] = NCI Yeast Anticancer Drug Screen. Data for the mlh1 rad18 strain (AID 175); conditions: S. cerevisiae mlh1 rad18 strain growth inhibition, stronger effect = higher value
Outline: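 Test agents were incubated with a yeast strain of defined genotype (DNA damage repair defect). Inhibition of growth was derived by comparison with vehicle-exposed cultures.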

[6] = NCI Yeast Anticancer Drug Screen. Data for the cln2 rad14 strain (AID 165);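 note: 0% = growth equal to vehicle treated cultures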; conditions: S. cerevisiae cln2 rad14 strain, stronger effect = higher value
Outline: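 Relative to vehicle controls, growth inhibition of compound-treated cln2 rad14 yeast was recorded.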

[7] = at 5.0 µM (retest, dose inferred, filed as 0.5)
[8] = at 50.0 µM (retest, dose inferred, filed as 5.0)

SMILES | growth inhibition [1, 7] | growth inhibition [1, 8] | growth inhibition ([1]; at 50.0 µM) | growth inhibition [2, 7] | growth inhibition [2, 8] | growth inhibition ([2]; at 50.0 µM) | growth inhibition [3, 7] | growth inhibition [3, 8] | growth inhibition ([3]; at 50.0 µM) | growth inhibition [4, 7] | growth inhibition [4, 8] | growth inhibition ([4]; at 50.0 µM) | growth inhibition [5, 7] | growth inhibition [5, 8] | growth inhibition ([5]; at 50.0 µM) | growth inhibition [6, 7] | growth inhibition [6, 8] | growth inhibition ([6]; at 50.0 µM)
CC(C)(N=Nc1ccc([N+](=O)[O-])cc1)[N+](=O)[O-] | 26% | 97% (active) | 95.8% (active) | 12% | 99% (active) | 53.6% | 18% | 98% (active) | 83.3% (active) | 21% | 99% (active) | 47.4% | 23% | 99% (active) | 96.7% (active) | – | – | –
O=C(CCSCCC(=O)NNc1ccccc1)NNc1ccccc1 | 4% | 32% | 24.4% | -1% | 28% | 3.5% | 4% | 37% | 20.4% | 7% | 44% | -14.7% | 15% | 58% | 35.9% | 6% | 23% | 23.4%
COc1ccc(-c2cscc2N)cc1 | -7% | 72% (active) | 67.5% | -15% | 46% | 87.2% (active) | -9% | 38% | 51.9% | – | – | – | -1% | 56% | 89% (active) | -6% | 89% (active) | 46.1%
Cc1ccc2nc(C[n+]3ccc4ccccc4c3)ccc2c1 | -1% | 28% | 53.5% | -1% | 17% | 50.2% | – | – | – | -1% | 38% | 43% | 0% | 16% | 55.9% | -5% | 5% | -1.8%
N=C(N)c1ccc(Nc2ccc(-c3cc4ccc(C(=N)N)cc4[nH]3)cc2)cc1 | 99% (active) | 98% (active) | 98.5% (active) | 99% (active) | 99% (active) | 98.8% (active) | 99% (active) | 99% (active) | 98.8% (active) | – | – | – | 99% (active) | 98% (active) | 98.5% (active) | 99% (active) | 98% (active) | 98.3% (active)
CCCCCCCCCCCCCCCCN(CC)CC | 99% (active) | 99% (active) | 99.6% (active) | 99% (active) | 99% (active) | 99.7% (active) | 99% (active) | 100% (active) | 99.4% (active) | 98% (active) | 99% (active) | 99.7% (active) | 99% (active) | 99% (active) | 99.6% (active) | – | – | –
Cc1cc(O)c2c(c1)C(=O)c1c(c(O)cc(O)c1-c1c(O)cc(O)c3c1C(=O)c1cc(C)cc(O)c1C3=O)C2=O | 14% | 60% | 64.8% | 29% | 70% (active) | 70.3% (active) | – | – | – | 17% | 69% | 63.7% | -8% | 80% (active) | 59.1% | 27% | 79% (active) | 58.1%
CCOC(=O)N1CCN(c2cc(C)nc3cc(OC)ccc23)CC1 | 4% | -4% | 21.1% | -1% | 1% | 5.9% | 0% | -5% | 17.6% | 3% | 1% | 59.5% | 0% | -7% | 38.9% | -1% | -5% | –
O=C1Sc2sc(=S)sc2SC1c1ccccc1 (stereo not drawn) | -4% | 87% (active) | 40.5% | -1% | 91% (active) | 36.5% | – | – | – | -4% | 95% (active) | 32.6% | 2% | 97% (active) | 90.5% (active) | -1% | 79% (active) | 58.1%
CSC(=S)N/N=C(\C)c1nccnc1C | 5% | 98% (active) | 98.7% (active) | 7% | 99% (active) | 98.9% (active) | 3% | 98% (active) | 98.7% (active) | – | – | – | 5% | 98% (active) | 98.9% (active) | -10% | 97% (active) | 98% (active)
CCOC(=O)C(C)(c1c(C)[nH]c2ccccc12)c1c(C)[nH]c2ccccc12 | 1% | 96% (active) | 94.8% (active) | -1% | 94% (active) | 95.6% (active) | 3% | 87% (active) | 95.8% (active) | 6% | 96% (active) | 95.5% (active) | 5% | 92% (active) | 95.3% (active) | 4% | 95% (active) | 93% (active)
O=C1Oc2ccccc2C1c1ccccc1 (stereo not drawn) | 16% | 90% (active) | 28.6% | 1% | 87% (active) | 35.5% | 4% | 91% (active) | -2.1% | – | – | – | 1% | 93% (active) | 27.5% | 10% | 92% (active) | 8.4%
CCC(=O)Sc1ccccc1C(=O)Nc1ccc(Cl)cc1 | 18% | 43% | 88.5% (active) | 28% | 64% | 92.9% (active) | 12% | 47% | 52.4% | – | – | – | 29% | 65% | 85.2% (active) | 23% | 62% | 53.1%
CCCCCCCC1SCC(=O)N1c1nncs1 (stereo not drawn) | -11% | 96% (active) | -10.8% | 0% | 65% | -20.4% | – | – | – | 19% | 95% (active) | 2.9% | -10% | 73% (active) | 5.7% | -5% | 80% (active) | 3.1%
O=[N+]([O-])/C(C(Cl)=C(Cl)Cl)=C(/Sc1ccccc1)N1CCOCC1 | 5% | 99% (active) | 88.2% (active) | 2% | 99% (active) | 91.8% (active) | -4% | 99% (active) | 85.8% (active) | -20% | 99% (active) | 89.5% (active) | 15% | 98% (active) | 83.2% (active) | – | – | –
CC(C)N=C1NS(=O)(=O)c2ccccc21 | -2% | -1% | 5.5% | -2% | 0% | -3.75% | 0% | -4% | -0.4% | -3% | -2% | 21.4% | -5% | 0% | 2.6% | – | – | –
CN(C)N=Nc1ccc(Cl)c2ncccc12 | 3% | -2% | 0.2% | -2% | -2% | 2.1% | 0% | 2% | -2.45% | -2% | 1% | -4.15% | -2% | 7% | 6.75% | – | – | –
O=Cc1cc(S(=O)(=O)c2ccc(O)c(C=O)c2)ccc1O | 12% | 22% | 98.7% (active) | 32% | 38% | 98.7% (active) | 17% | 25% | 98.8% (active) | 5% | 11% | 99% (active) | 26% | 22% | 98.6% (active) | – | – | –
CCCCCCCNCCCCCC | 64% | 92% (active) | 67.7% | 20% | 69% | 63.8% | 73% (active) | 93% (active) | 84.7% (active) | – | – | – | 78% (active) | 94% (active) | 48.6% | 28% | 86% (active) | 68.3%
OCCOCCO[P+]1(OCCOCCO)n2c3ccc2C(c2ccccc2)=C2C=CC(=N2)C(c2ccccc2)=c2ccc(n21)=C(c1ccccc1)C1=NC(=C3c2ccccc2)C=C1 | 99% (active) | 98% (active) | 91.3% (active) | 100% (active) | 99% (active) | 92.2% (active) | 99% (active) | 98% (active) | 92% (active) | – | – | – | 97% (active) | 98% (active) | 85.8% (active) | 97% (active) | 99% (active) | 91.4% (active)
CC1=NN(C(=O)c2ccc(Cl)cc2)C(=O)C1N=Nc1ccc(S(=O)(=O)Nc2ncccn2)cc1 (stereo not drawn) | 61% | 93% (active) | 55.7% | 4% | 51% | 13.2% | 11% | 8% | 10.8% | -2% | -8% | -6.7% | 6% | 20% | 17.4% | – | – | –
O=C1NC(c2cccc3ccccc23)Nc2ccc(Cl)cc21 (stereo not drawn) | 18% | 95% (active) | 74% (active) | 10% | 96% (active) | 84.8% (active) | 5% | 97% (active) | 83% (active) | 1% | 96% (active) | 80.6% (active) | 20% | 94% (active) | 77.2% (active) | – | – | –
